VACV mCherry inh: vaccinia inhibition (mCherry reporter); Vaccinia virus mCherry reporter infection, fluorescence; Potency, µM (highest dose often 36.5 µM), without a hit: at the highest dose activity change, negative = inhibition, usual class: inhibitors; 310,000 compounds, 0.63% hits; AID 720579; calls by dose curve; tested in A549 cells; further: nearly all actives have a fitted effect of over 35% in size
LASV entry inh: inhibitors of Lassa virus binding or cell entry; Potency, µM (doses to about 37.9 µM), without a hit: at the top dose activity change, negative = inhibition, hits mostly inhibitors; AID 540256; 300,000 compounds, 1.2% hits; Lassa virus pseudotype entry inhibition, cell reporter; calls by dose curve; tested in HEK293 cells; further: nearly all actives have a fitted effect of over 50% in size
FMDV inh: antivirals against foot and mouth disease virus. FMDV antiviral cell-based qHTS. Potency, µM (titrated, usually from 57.9 µM), for inactives: at the highest dose activity change, negative = inhibition, most hits filed as inhibitors. AID 1159524. 410,000 compounds, 1.2% hits; calls by dose curve; tested in HEK293T cells; further: read-out not given here; nearly all actives have a fitted effect of over 45% in size
VACV Venus inh: inhibitors of vaccinia virus (Venus reporter); 330,000 compounds, 0.46% hits; Vaccinia virus Venus reporter expression, fluorescence; Potency, µM (doses to about 36.5 µM), for inactives: top-dose activity change, negative = inhibition, most hits filed as inhibitors; calls by dose curve; tested in A549 cells; further: nearly all actives have a fitted effect of over 30% in size
Marburg entry inh: blocks Marburg virus binding to or entry into cells | Marburg virus pseudotyped entry inhibition, cell reporter | Potency, µM (titrated, usually from 37.8 µM), without a hit: top-dose activity change, negative = inhibition, actives largely listed as inhibitors | 300,000 compounds, 1.8% hits; calls by dose curve; tested in HEK293 cells
* = called active by the depositor; i = inactive; u = inconclusive; x = no result given; [ ] = dose if it differs, or a comment. A selection: hits, their analogues and other compounds. The true share with any hit is near 3.2%. On the % scale 0 is the no-effect control and ±100 the full control effect; potency means the concentration at half of the fitted maximal effect.

SMILES	VACV mCherry inh	LASV entry inh	FMDV inh	VACV Venus inh	Marburg entry inh
O=C1CCNc2ccc(-c3ccccc3)cc21	-23%	2%	33%	-5%	2%
Cn1c(SCc2ccccc2)nnc1C1CCCN(Cc2cccc3ncccc23)C1 (stereo not given)	-9%	x	-11%	-7%	x
Cc1cc(N2CCN(c3ccccc3)CC2)nc(-c2ccccc2)n1	-13%	u	-8%	-22%	-7%
CCN1C(=O)[C@@H]2[C@H]3[C@H](O)[C@H](O)CC(=NOC[C@H]4O[C@H](c5ccccc5)C=C[C@H]4Oc4ccc(OC)cc4)[C@@H]3CC[C@H]2C1=O	x	x	x	x	-28%[14.2 µM]
COc1ccc(OCC(=O)Nc2ccccc2C(=O)NC2CC2)cc1	x	x	-25%	x	x
COc1ccc(-c2cnc3c(NC=O)cc(-c4ccc(F)cc4)cn23)cc1OC	11µM*	x	u	u	x
CCN(C(=O)CSc1ncccc1C(=O)Oc1cccc([N+](=O)[O-])c1)c1cccc(C)c1	-14%	9%	25µM*	-7%	4%
Cc1cccc(N2CCN(C(=O)C3CCN(c4ncnc5c4nc4n5CCCCC4)CC3)CC2C)c1 (stereo not given)	u	10µM*	32µM*	u	u
CN(c1ccc(F)cc1)S(=O)(=O)N1CCCC(C(=O)NCc2ccccc2Cl)C1 (stereo not given)	-12%	u	-9%	-5%	x
CCOc1ccc(CNC(=S)N/N=C/c2ccc(OC)c(OC)c2)cc1	u	2.8µM*	8%	u	-72%
CC(=O)N1CCC2(CC1)OC(=O)C(C)=C2C(=O)Nc1cccc(Cl)c1C	-8%	2%[46.1 µM]	-4%	-13%	x
CCN(Cc1ccncc1)Cc1ccc2c(c1)CN(C(=O)c1cccc(-n3nc(C)cc3C)c1)CCO2	-11%	x	-1%	-2%	x
Cc1cn(-c2cc(NC(=O)c3ccc(C)c(NC(=O)c4cccc(-c5cn[nH]c(=O)c5)c4)c3)cc(C(F)(F)F)c2)cn1	i	x	-10%	-12%	x
CC(C)CC(=O)/C(=C\c1ccc(Cl)cc1Cl)n1cncn1	u	0.58µM*	7.9µM*	13µM*	u
Cc1ccc(NC(=O)Nc2cccc([N+](=O)[O-])c2)cc1F	u	u	-2%	u	u
CCc1cccc(CC)c1NC(=O)CO/N=C(\C)c1cccs1	-19%	4%	-24%	-13%	15%
Cc1c(CCOC(=O)C23CC4CC(CC(C)(C4)C2)C3)sc[n+]1Cc1ccccc1	x	u	16µM*	x	u
Cc1cccc(OCC(=O)Nc2ccc3c(c2)nc(CCN2CCN(c4ccccn4)CC2)n3C)c1	x	x	32µM*	x	x
O=C(CCCn1c(=O)[nH]c2ccccc2c1=O)Nc1ccc(F)cc1	-3%	6%	0%	-13%	5%
O=c1[nH]c(CN2CCN(C/C=C/c3ccccc3)CC2)nc2cc(Cl)ccc12	-29%	1%	-23%	-22%	4.1µM*
COCCCNC(=O)C1CCN(c2cc(C)nc3c(-c4ccc(OC)c(OC)c4)c(C)nn23)CC1	1%	1%[46.1 µM]	0%	1%	11%[46.1 µM]
CC(OC(=O)Cn1[nH]c(=O)c2ccccc2c1=O)C(=O)c1ccccc1 (stereo not given)	x	x	-19%	x	x
O=C1O[C@@H]([C@H](O)CO)C(O)=C1O	-10%	x	-8%	-8%	x
Cc1ccc(C(=O)/C=C/Nc2ccccn2)cc1	-6%	0.63µM*	2.5µM*	-13%	u
Cc1cc(C)c(-n2c(SCc3nc4ccccc4s3)n[nH]c2=O)c(C)c1	-27%	u	35µM*	-27%	u
SMILES	VACV mCherry inh	LASV entry inh	FMDV inh	VACV Venus inh	Marburg entry inh
CC(SCc1ccccc1)C(=O)Nc1ccc(F)cc1 (stereo not given)	-23%	25%[46.1 µM]	-15%	5%	-8%[46.1 µM]
Cc1cnc(C)c(N2CCN(Cc3nc(-c4ccc(C)o4)oc3C)CC2)n1	-13%	8%	-5%	-10%	-15%[46.1 µM]
CCOC(=O)C1=C(NC(=S)NC(=O)c2ccccc2)c2ccccc2CC1(C)CC (stereo not given)	-17%	2.1µM*	0%	-3%	5.8µM*
CC(c1ccco1)N(C(=O)c1ccc(F)cc1)c1ccccn1 (stereo not given)	i	7%	7%	-2%	12%
COc1ccc(N/C=C2\CCc3ccccc3C2=O)cc1	x	x	25µM*	x	x
COC(=O)CCC(=O)NC(=S)Nc1ccc(S(=O)(=O)Nc2cc(OC)nc(OC)n2)cc1	-14%	9%	108%	-10%	35%
Cc1cc(=O)c2c(O)c3c(O)cc(O)c4c5c(O)cc(O)c6c(O)c7c(=O)cc(C)c8c1c2c(c34)c(c65)c78	7%	x	-4%	-1%	x
CC(C)(C)c1csc(NNC(=O)c2ccc(Cl)cc2)n1	7.1µM*	u	1%	u	u
COc1cccc(NC(=O)[C@@H]2CC(=O)n3cnnc3S2)c1	x	x	x	x	14%
Nc1ccc(/C=C/c2cccc3cccnc23)cc1	-8%	x	x	-21%	x
CCCCC(CC)Cn1c(Oc2ccccc2)nc2c1c(=O)n(C)c(=O)n2C (stereo not given)	-12%	-16%[46.1 µM]	-23%	-13%	1%[46.1 µM]
COc1ccc2cc(-c3cn4c(n3)sc3cc(F)ccc34)c(=O)oc2c1	-9%	-6%[46.1 µM]	-5%	-1%	x
Brc1ccc(N/N=C(/N=Nc2nn[nH]n2)c2ccccc2)cc1	u	x	-23%	13µM*	x
C[C@H]1CCC/C=C/C2C[C@H](O)CC2[C@H](O)/C=C/C(=O)O1 (stereo not given in full)	u	1.2µM*	-24%	u	0.37µM*
c1ccc2c(c1)N1CCCN=C1N2CCN1CCCCC1	x	-26%	-9%	x	13µM*
Cn1cc(CN2CCC(n3nccc3NC(=O)c3ccccc3Cl)CC2)cn1	i	6%	0%	-10%	-1%
Cc1nn(-c2ccccc2)c(C)c1/C=N/NC(=O)c1cc(C(C)(C)C)[nH]n1	x	u	0%	u	4.5µM*
COc1ccc(-c2onc(C)c2C)cc1S(=O)(=O)NCc1ccc(C)o1	-1%	u	39%	-28%	x
COc1ccc(-c2cnc3c(NC=O)cc(-c4ccccc4)cn23)cc1OC	1.3µM*	x	u	u	x
Cc1cc(CNC(=O)Cc2ccccc2)c2ccccc2n1	i	0%	30%	-6%	-22%
O=C(O)CCCCCN1C(=O)C2CCCCC2C1=O (stereo not given)	x	u	4µM*	x	5%
Cc1ccc(/C=N/Nc2ccc(C(=O)O)cc2)s1	-4%	1.1µM*	6.3µM*	4%	u
Cc1ccc2nc(NC(=O)C3CCN(S(=O)(=O)c4cccs4)CC3)sc2c1	x	10µM*	u	x	u
Cc1cc(Nc2cccc(C(F)(F)F)c2)nc2ccc(NC(=O)c3cccc(Cl)c3)cc12	-22%	-27%[46.1 µM]	u	-22%	x
CCOC(=O)[C@]12Cc3cc(C)ccc3[C@H]1N(Cc1ccccc1)C(=O)c1cc(OC)ccc12	-28%	x	u	u	x
COC(=O)[C@H](C)NC(=O)Nc1cccc(C(F)(F)F)c1	x	2%	-13%	-1%	-2%
COc1ccccc1N1CCN(c2ncnc3c2nc2n3CCCC2)CC1	-15%	-22%[46.1 µM]	u	-15%	-22%[46.1 µM]
